Screening data from PubChem BioAssay.
In the library only some 3.5% were active in any assay of this set; here they are far more common.
Sm TGR inh – inhibitors of Schistosoma mansoni thioredoxin glutathione reductase | Potency, µM (titrated, usually from 114 µM), without a hit: at the highest dose activity change, negative = inhibition, actives largely listed as inhibitors | Q962Y6 | purified TGR, DTNB reduction, TNB absorbance 405 nm | hit rate 3% among 360,000; also: % is scaled to controls: 0 for no effect and ±100 for the full control effect; nearly all actives have a fitted effect of over 60% in size
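Kinetic colorimetric format: TGR-catalysed, NADPH-driven DTNB reduction monitored via TNB absorbance. Enzyme dispensed at 20 nM; compound exposure 15 min at room temperature before reaction start.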
TbPYK inhibitor – blocks Trypanosoma brucei pyruvate kinase | Q57TT1 | TbPYK enzyme, Kinase-Glo Plus ATP luminescence, 45 min | Potency, µM (highest dose often 76.8 µM), for inactives: at the highest dose activity, negative = inhibition, hits mostly inhibitors | hit rate 0.12% among 410,000 | AID 624173; also: % is scaled to controls: 0 for no effect and ±100 for the full control effect; nearly all actives have a fitted effect of over 50% in size
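Readout: single end-point luminescence (Kinase-Glo Plus, 10 min). Reaction conditions were TbPYK/substrate plus 130 uM ADP, 45 min at RT, pH 7.2 TEA buffer. No-enzyme wells served as controls, and data were normalized before concentration-response fitting.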
Giardia FBPA inh-1 – blocks Giardia fructose-bisphosphate aldolase activity; Potency, µM (series often up to 59.6 µM), for inactives: top-dose activity, negative = inhibition, most hits filed as inhibitors; A8B2U2; purified Giardia FBPA; AID 2451; hit rate 0.71% among 290,000; also: % is scaled to controls: 0 for no effect and ±100 for the full control effect; nearly all actives have a fitted effect of over 55% in size
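Giardia FBPA (40 nM reagent) was preincubated 10 min at RT with compound (up to 57.5 uM final), then substrate plus GAPDH/TPI/NAD/arsenate coupling system with diaphorase/resazurin was added; resorufin fluorescence (525/598 nm) was read after 20 min.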
LmPK inhibitor – inhibitors of Leishmania mexicana pyruvate kinase; hit rate 0.37% among 290,000; purified LmPK, Kinase-Glo ATP luminescence, 1 h; Q27686; Potency, µM (doses to about 57.5 µM), inactives show at the top dose activity change, negative = inhibition, most hits filed as inhibitors; also: % is scaled to controls: 0 for no effect and ±100 for the full control effect
Target sequence (Q27686 whole entry, looked up): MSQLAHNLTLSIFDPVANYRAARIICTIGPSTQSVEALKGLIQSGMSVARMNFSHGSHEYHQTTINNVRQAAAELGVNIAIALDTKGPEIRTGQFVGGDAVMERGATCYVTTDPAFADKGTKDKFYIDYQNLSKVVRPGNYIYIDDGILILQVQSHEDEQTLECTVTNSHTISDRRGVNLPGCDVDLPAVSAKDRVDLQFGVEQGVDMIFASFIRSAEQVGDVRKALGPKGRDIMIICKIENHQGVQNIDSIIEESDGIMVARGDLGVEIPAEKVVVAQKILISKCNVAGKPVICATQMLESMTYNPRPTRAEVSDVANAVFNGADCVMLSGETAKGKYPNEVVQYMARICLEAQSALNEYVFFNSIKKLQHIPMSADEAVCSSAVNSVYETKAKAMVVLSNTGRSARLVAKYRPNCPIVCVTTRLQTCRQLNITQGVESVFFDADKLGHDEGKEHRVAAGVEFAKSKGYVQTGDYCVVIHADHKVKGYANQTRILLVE
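Pyruvate kinase activity monitored as ATP production (luciferase luminescence). Conditions: 0.1 nM enzyme, 0.5 mM PEP, 0.1 mM ADP, 1 h, RT; normalized against uninhibited and no-enzyme wells.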
RE007 growth inh – less growth of the S. pombe RE007 Vpr strain. S. pombe RE007 Vpr strain, BacTiter-Glo ATP luminescence, 24 h. Potency, µM (top dose mostly 92.2 µM), for inactives: at the highest dose activity change, negative = less growth, usual class: inhibitors. hit rate 0.21% among 360,000. AID 651644; active = well fitted falling curve with a large enough effect; inconclusive = small, poorly fitted or top-dose-only effect; inactive = no such curve, though single readings can be large or run the other way; also: % is scaled to controls: 0 for no effect and ±100 for the full control effect; nearly all actives have a fitted effect of over 50% in size
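Fission yeast strain RE007, carrying one chromosomally integrated HIV-1 vpr copy, was seeded at OD 0.01 in PMG+AL medium with 23 nL pinned compound. After 24 h at 30 °C and 99% humidity, viability was read by BacTiter-Glo luminescence.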
NS1 function inh – inhibitors of influenza NS1 protein function; AID 2326; Potency, µM (doses to about 46.1 µM), inactives show at the highest dose activity, positive = more growth; hit rate 0.4% among 270,000; calls by dose curve; also: actives are rising curves; nearly all actives have a fitted effect of over 50% in size
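Recovery from NS1-induced slow growth read by OD600 in budding yeast switched to galactose assay medium (pH 6.0, -URA) at 1:100 dilution. Compound 23 nl per well; the matching strain lacking NS1 serves as control.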
Giardia growth – Giardia lamblia growth inhibition; shares compounds with Giardia FBPA inh-1; Giardia lamblia trophozoite growth inhibition; AID 2785; hit rate 5% among 1,500; Potency, µM (doses to about 57.5 µM), for inactives: top-dose activity change, negative = inhibition, most hits filed as inhibitors;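 also: trophozoites exposed to compound for 48 h at 37 °C; % is scaled to controls: 0 for no effect and ±100 for the full control effect; nearly all actives have a fitted effect of over 70% in size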
Mammal cell tox – mammalian cytotoxicity of Giardia aldolase inhibitor hits; shares compounds with Giardia FBPA inh-1; hit rate 4% among 1,500; Potency, µM (highest dose often 57.5 µM), for the others: top-dose viability change, negative = toxicity, hits mostly inhibitors; mammalian cell viability counter-screen, qHTS; AID 2786;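 also: Chinese hamster ovary cells used as mammalian cytotoxicity surrogate; viability measured as cellular ATP by luminescence; compound exposure lasted 48 h before reading; % is scaled to controls: 0 for no effect and ±100 for the full control effect; nearly all actives have a fitted effect of over 60% in size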
Giardia FBPA inh-2 – confirmation of Giardia fructose-bisphosphate aldolase inhibitors; AID 2787; hit rate 5% among 1,500; purified Giardia aldolase enzyme activity, qHTS; shares compounds with Giardia FBPA inh-1; Potency, µM (series often up to 57.5 µM), for inactives: top-dose activity change, negative = inhibition, most hits filed as inhibitors; also: % is scaled to controls: 0 for no effect and ±100 for the full control effect; nearly all actives have a fitted effect of over 45% in size
Rabbit FBPA inh – selectivity test for Giardia aldolase inhibitors: rabbit aldolase; shares compounds with Giardia FBPA inh-1; Rabbit muscle FBPA enzyme inhibition, selectivity counter-screen; Potency, µM (highest dose often 57.5 µM), inactives show top-dose activity, negative = inhibition, usual class: inhibitors; hit rate 4% among 1,500; also: % is scaled to controls: 0 for no effect and ±100 for the full control effect; nearly all actives have a fitted effect of over 60% in size
GAPDH counter – counter-screen for Giardia aldolase inhibitors: GAPDH coupling enzyme | shares compounds with Giardia FBPA inh-1 | GAPDH coupling enzyme counterscreen, biochemical, qHTS | Potency, µM (top dose mostly 57.5 µM), for the others: at the top dose activity change, negative = inhibition, usual class: inhibitors | hit rate 6% among 1,500; also: % is scaled to controls: 0 for no effect and ±100 for the full control effect; nearly all actives have a fitted effect of over 55% in size
Starred values were filed as active, the others as inactive; ? = inconclusive; · = not tested or not shown; [ ] = dose if it differs, or a comment. Unless noted, calls follow the shape of the dose curve; as a rule, active = well fitted curve in the direction sought with a large enough effect; inconclusive = small, poorly fitted or top-dose-only effect, or another doubt; inactive = no such curve, though single readings can be large; an effect the other way counts as inactive or inconclusive. Potency is read from the fitted curve at half-maximal effect.

SMILES	Sm TGR inh	TbPYK inhibitor	Giardia FBPA inh-1	LmPK inhibitor	RE007 growth inh	NS1 function inh	Giardia growth	Mammal cell tox	Giardia FBPA inh-2	Rabbit FBPA inh	GAPDH counter
CCc1nnc(N/N=C/c2ccccc2Cl)n1N	14%	-7%	18µM*	-3%	-6%	-73%	?	3%	-26%	-15%	-19%
COc1cc(/C=N/NC(=O)c2nc(C)cc(C)n2)ccc1O	-5%	-11%	-4%	-4%	4%	3%	·	·	·	·	·
CN1CCN(CC(=O)Nc2nc3ccccc3s2)CC1	13%	10%	?	-1%	-6%	18%	·	·	·	·	·
Cc1ccc(NC(=O)C(Cc2ccccc2)n2cccc2)cc1C (stereo not drawn)	0%	-9%	·	·	·	·	·	·	·	·	·
N#Cc1ccccc1NC(=S)NC(=O)c1cccnc1	?	8%	14µM*	1%	3%	7%	28%	4%	6%	-2%	15%
CCOC(=O)C(C)Sc1nc(-c2ccccn2)ncc1OC (stereo not drawn)	4%	-4%	16µM*	-2%	10%	·	?	-28%	-12%	-11%	?
CCCNC(=O)C1CCC(Cn2c(=O)c3sccc3n(CC(=O)N3CCCC(C)C3)c2=O)CC1 (stereo not drawn)	7%	-4%	·	·	·	·	·	·	·	·	·
Cc1nc2ccc(S(=O)(=O)Nc3ccc(-c4nc5cccnc5s4)cc3)cc2s1	-4%	1%	18%	-1%	-7%	-12%	·	·	·	·	·
Nc1nc(-c2cccc(F)c2)cs1	?	-23%	11µM*	-8%	?	6%	20%[10.4 µM]	-5%	5%	5%	13%
Cc1nc(COC(=O)c2cc(O)c3ccccc3c2O)cs1	18µM*	?	20µM*	-6%	-10%	·	-13%[10.4 µM]	-6%	?	?	?
CCn1c(=O)c(C(=O)CN(C)Cc2ccc(F)cc2)c(N)n(Cc2ccccc2)c1=O	4%	3%	3%	-8%	-15%	·	·	·	·	·	·
CCC(c1nnnn1CCOC)N(Cc1cc2cc(C)c(C)cc2[nH]c1=O)CC1CCCO1 (stereo not drawn)	-11%	-6%	-8%	0%	17%	-10%	·	·	·	·	·
COc1ccc(-c2cc(C(=O)NCCc3ccc(OC)c(OC)c3)c3ccccc3n2)cc1	-9%	-8%	·	·	·	·	·	·	·	·	·
COc1ccc(CCNCc2cc(C)n(-c3ccc(OC)cc3)c2C)cc1	50µM*	15%	14µM*	-1%	-11%	-4%	6%[10.4 µM]	-2%	6%	-5%	1%
C/C(CC(=O)Nc1ccc(Cl)cc1C(F)(F)F)=N\NC(N)=S	1%	-5%	20µM*	-8%	2%	-4%	3%[10.4 µM]	12%	17%	9%	14%
O=C(Nc1ccc2c(c1)OCCO2)c1ccccc1	8%	-11%	-14%	?	-19%	-53%	·	·	·	·	·
Cc1ccc(C(=O)c2oc3ccccc3c2NC(=O)c2cc(-c3ccc(Cl)cc3)on2)cc1	3%	-3%	·	·	·	·	·	·	·	·	·
Cc1oc(-c2ccc(Cl)cc2)nc1Cn1c(=O)cc(C)c2c(C)nn(-c3cccc(F)c3)c21	-2%	1%	·	·	·	·	·	·	·	·	·
